Experimental findings from PubChem BioAssay AID743126 (The Scripps Research Institute Molecular Screening Center, 2013) are described below.

About 2,100 (0.57%) of roughly 370,000 compounds were called active. The sample as a whole holds a higher share of actives than the screen did. Unmarked numbers belong to inactive results.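 The calls were made as follows: active = inhibition above mean plus 3 SD of compounds lying within the high and low control bounds (cut at about 19% in these data); inactive = the rest.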

Sequence of Group 3 secretory phospholipase A2 (Homo sapiens) (Q9NZ20 whole entry, looked up): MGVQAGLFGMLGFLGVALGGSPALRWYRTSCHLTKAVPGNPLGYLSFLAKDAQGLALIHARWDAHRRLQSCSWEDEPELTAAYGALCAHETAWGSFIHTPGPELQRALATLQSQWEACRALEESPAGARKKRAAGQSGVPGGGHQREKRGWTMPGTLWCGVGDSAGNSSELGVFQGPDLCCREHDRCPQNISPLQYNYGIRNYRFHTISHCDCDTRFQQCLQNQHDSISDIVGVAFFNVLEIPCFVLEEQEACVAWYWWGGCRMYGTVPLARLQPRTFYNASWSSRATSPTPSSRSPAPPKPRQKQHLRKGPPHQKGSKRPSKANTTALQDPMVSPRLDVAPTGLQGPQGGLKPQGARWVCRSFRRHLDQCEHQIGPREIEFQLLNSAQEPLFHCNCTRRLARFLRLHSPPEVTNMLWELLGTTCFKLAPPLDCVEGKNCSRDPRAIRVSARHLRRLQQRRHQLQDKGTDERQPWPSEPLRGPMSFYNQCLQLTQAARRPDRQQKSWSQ

The experiment concerns the target Group 3 secretory phospholipase A2 (Homo sapiens) (UniProt Q9NZ20). In words: human group III sPLA2 inhibitors, primary screen, biochemical, QFRET, BODIPY PC-A2 liposome substrate (AID 743126).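 Also: 0% = median of test compound wells and 100% = no enzyme DMSO wells.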 The note with it: QFRET BODIPY PC-A2 liposome hydrolysis, fluorescence; at 12.2 µM; active compounds read high.
Broadly, the inhibition is the drop in the measured response relative to a control, in per cent. Regarding `Cc1nn(CCOc2ccccc2)c(=O)n1-c1ccccc1F`, the inhibition is 3.1%. Turning to `CN[C@H]1C[C@H]2c3cc(N4CCOCC4)ccc3CCN2C[C@H]1[C@H](C)O`, the inhibition is 7.01%.

`COc1ccc(CN2C/C(=C/c3ccccc3)N3C(=O)C[C@@H](c4ccccc4)N=C23)c(OC)c1`: the inhibition is -11.6%. As for `O=C(N/N=C1\CCSC1)c1cc(Cl)ccc1O`, the figure is 13.2%. `O=C(NCCc1c[nH]c2ccccc12)OCc1cn(-c2c(F)cccc2F)nn1`: the inhibition is -62.2%. In the case of `COC(=O)C[C@@H]1CC[C@@H]2[C@@H](COc3ccc(NC(=O)Nc4ccc(F)c(F)c4)cc3C(=O)N2C)O1`, the inhibition was -13.5%. As for `Oc1ccc2ccccc2c1N=Nc1nccs1`, the figure is 19.4% (active). The result for `CC(C)(C)CC(=O)Nc1nc(C(N)Cc2ccc(C(F)(F)F)cc2)cs1` (centres undefined) reads 6.39%.

As to `O=C(NCCC1=CCCCC1)C1CCN(S(=O)(=O)c2ccc(Cl)s2)CC1`, the inhibition was -2.99%. Consider `CCCCOc1ccc(CSC(=N)N)cc1[N+](=O)[O-]`, for which the inhibition is 34.6% (active).

On to `C/C(Cc1ccccc1)=N\NC(=O)CNC(=O)c1ccc2c(c1)OCCO2`, for which the inhibition was -4.8%.

Consider `CCC(=O)c1c(CC)c2n3c1=CC[C@H]3CC(Br)C=2` (some centres undefined), for which the inhibition is 1.91%. In the case of `CCOC(=O)[C@]12CCCC=C1N(Cc1ccc(OC)cc1)C(=O)[C@@H]2CC(=O)NCc1cccs1`, the inhibition is -4.75%. `COc1ccc(-n2c(SCC(=O)Nc3ccccc3-c3ccccc3)nnc2-c2cccnc2)cc1`: the inhibition was -5.21%. As for `COc1cccc(NC(C)=[N+](C)CCNS(=O)(=O)c2ccc(Cl)cc2)c1`, the inhibition was 22.1% (active). Take `O=C(NNC(=O)C1CCN(c2ncccn2)CC1)c1ccccc1`: the inhibition was -1.66%. In the case of `COc1cccc(CNCc2ccc3c(c2)OCO3)c1`, the inhibition is 3.34%. Take `NC(Cc1ccc(F)cc1)c1csc(Nc2nncc3ccccc23)n1` (centres undefined): the inhibition is 9.76%.

On to `COc1ccc(C2CC=C(C(=O)O)C(c3ccccc3F)N2S(=O)(=O)c2ccc(C)cc2)cc1OC` (centres undefined), for which the inhibition is -7.23%. In the case of `O=C(CSc1nnc(-c2cccc(Cl)c2)n1Cc1ccco1)Nc1ccc(OCc2ccccc2)cc1`, the inhibition is -12.1%. `CN(CC(=O)Nc1ccc(OC(F)(F)F)cc1)C(=O)C1CCC1`: the inhibition is 14.1%. As for `O=C(CCl)NNc1cccc(Cl)n1`, the figure is 71% (active); as for `CN(CCc1ccccc1)C(=O)Cn1nc(-c2ccccc2)ccc1=O`, 4.61%.

As for `O=S(=O)(NC1CC2CCC1C2)c1ccc(Cl)cc1` (centres undefined), the inhibition was -4.6%.

For `O=C1CCC2(CCC(c3ccc(Cl)cc3)CC2)N1CCO` (centres undefined), the inhibition is 7.89%. The result for `O=C(COC(=O)c1ccccn1)NNC(=O)c1ccc(Br)cc1` reads -1.11%. As for `c1ccc(C2=Nc3cccc4cccc(c34)N2)cc1`, the inhibition was 38.6% (active). For the molecule `O=S(=O)(Nc1ccccn1)c1cccc(S(=O)(=O)c2ccc(Cl)cc2)c1`, the inhibition is -7.39%. As for `C/C(=N\Nc1ccc(Cl)nn1)c1ccccc1O`, the figure is 23.4% (active); as for `CCCC[C@H](C(=O)N(CC)c1ccccc1)[C@@H](O)c1ccc2ccccc2c1`, -3.7%. Turning to `O=C(NCCCc1ccccc1)[C@H](Cc1ccccc1)NC1(C(=O)NCCc2c[nH]c3ccccc23)CCC1`, the inhibition is -86.7%. The result for `CCCCNC(=O)C[C@@H]1C(=O)N(CCc2ccc(Cl)cc2)C2=CCCC[C@]21C(=O)OCC` reads -11%; that for `Cc1cc(C(=O)NN=C/C=C/c2ccco2)n[nH]1`, 13%; that for `Cc1ccc(C(=O)N(Cc2ccccn2)CC2CCCO2)cc1` (centres undefined), 1.49%. The result for `Nc1ccc(Nc2ccccc2)cc1` reads 19.5% (active).

For `COC(=O)c1cccc(Cn2ccc3ccc(-c4ccc5ccn(C(=O)C6CCCCC6)c5c4)cc32)c1`, the inhibition is -3.82%. As for `COC(=O)[C@]12C[C@H](CC(=O)N3CCN(C(=O)C4CC4)CC3)C(=O)N(CCC3=CCCCC3)C1=C[C@H](C(C)C)O[C@@H]2C1CC1`, the inhibition is 4.41%.

Regarding `Cc1ccccc1CN1CCCCC(NC(=O)c2cccc(C#N)c2)C1=O` (centres undefined), the inhibition was 14%. As to `CCn1c(=O)n2n(c1=O)[C@@]1(C=C3CCCC[C@H]32)N=C(NC(=O)c2ccccc2)N(Cc2ccccc2)[C@H]1Cc1ccccc1`, the inhibition was 10.8%. On to `Cc1ccccc1CS(=O)(=O)Cc1ccc(C(=O)Nc2ccc(Cl)cc2)o1`, for which the inhibition was -4.56%.

Consider `CCOc1ccc2[nH]c(=O)c(CN(CCCO)C(C)=O)cc2c1`, for which the inhibition was -0.39%. The result for `C[C@@H](NC(=O)c1ccccc1OCC(=O)Nc1ccc(I)cc1)C(=O)N(C)Cc1ccccc1` reads -8.83%.

With `O=C(NN1C(=O)C2C3C=CC(C3)C2C1=O)c1ccco1` (centres undefined), the inhibition was 22.3% (active). `CCOC(=O)CNC(=O)/C=C/c1c(Cl)cccc1Cl`: the inhibition was -5.13%. With `CCc1cc(-c2n[nH]c(=S)n2CC(C)C)cs1`, the inhibition is 19.6% (active). As for `CC(C)CNC(=O)OCc1cn(Cc2ccc(F)cc2)nn1`, the figure is 1.52%; as for `O=C1CC[C@@]23CCCN2C(=O)CCC[C@H]3[C@H]1Cc1ccccc1`, 3.91%; as for `Nc1[nH]c(C(=O)c2ccccc2)c(-c2ccc(Br)cc2)c1C(=O)NC1CC1`, 25.4% (active). The result for `COc1ccccc1CCNC(=O)C1CCN(c2nc(C)cc(C)n2)CC1` reads -0.08%; that for `COCCN(C(=O)c1ccco1)c1nnc(-c2ccc(OC)cc2)s1`, -1.24%.

Turning to `Cc1ccc(S(=O)(=O)N2CCOCC2)cc1C(=O)NC(=S)N(Cc1ccccc1)C(C)C`, the inhibition is 23.9% (active). As for `O=C(NNc1cc(Cl)cc(Cl)c1)c1c(F)cccc1Cl`, the figure is 3.94%. Consider `COc1ccccc1C(=O)NC1CCCCN(C(C)C)C1=O` (centres undefined), for which the inhibition is 12.1%. `C=CCN1[C@@H](Cc2ccccc2)COc2cccc(N3CCSCC3)c2S1(=O)=O`: the inhibition is -0.87%. As for `S=C(Nc1ccc(Br)cc1Cl)NC1CCN(Cc2ccccc2)CC1`, the figure is 0.32%. As for `NS(=O)(=O)c1ccc(CNC(=S)NC(=O)c2ccco2)cc1`, the inhibition is -1.55%. Consider `O=C(NC1CCCCN(Cc2ccc(Cl)cc2)C1=O)c1ccc(Br)cc1` (centres undefined), for which the inhibition was 2.5%. On to `N#Cc1ccccc1NC(=O)COc1c(Br)cc(Br)c2cccnc12`, for which the inhibition was 5.73%. Consider `Cc1cc(NS(=O)(=O)c2ccc(NC(=O)CSc3nnc(SCc4ccc(F)cc4)s3)cc2)nc(C)n1`, for which the inhibition was -29.3%. For the molecule `Cc1nn(C)c(C(=O)NNC(=S)NC2CCCCC2)c1Cl`, the inhibition was 4.69%.

Consider `COCC(=O)N[C@@H]1C[C@@H]2O[C@@H](CO)CC[C@@H]2O[C@@H]1CCc1ccc(-c2ccccc2)cc1`, for which the inhibition is -1.64%. On to `CCOC(=O)C(C)n1cnc2c(nnn2-c2ccc(F)cc2)c1=O` (centres undefined), for which the inhibition was 10.8%. As to `CCCCn1c(N)c(N(CCOC)C(=O)COc2c(C)cccc2C)c(=O)[nH]c1=O`, the inhibition was 21.9% (active). Consider `O=C(Nc1nc2ccc(Cl)cc2s1)c1cc(-c2ccc(Cl)cc2)nc2ccccc12`, for which the inhibition is 13.3%.

In the case of `Cc1cc2cc(CNC(=O)c3cccs3)ccc2[nH]1`, the inhibition was 1.16%.

Consider `CCCC[C@H]1C2CC(OC(=O)NCc3ccccc3)C(C2)[C@H]2CCCCN21` (some centres undefined), for which the inhibition was 9.24%. Take `O=C(NCc1cccs1)C1CCCN(S(=O)(=O)c2ccc([N+](=O)[O-])cc2)C1` (centres undefined): the inhibition is 2.84%. As to `Cc1cc(C)n2ncc(C(=O)Nc3ccc4c(c3)OCCO4)c2n1`, the inhibition was 0.96%.

With `CC(Sc1nncn1C)C(=O)Nc1ccccc1-c1ccccc1` (centres undefined), the inhibition is 1.14%. Take `Cc1ccccc1NC(=O)C1CCN(C(=O)NC2CCCCC2)CC1`: the inhibition is -4.04%. The result for `O=C(NNC(=S)NC1CCCCC1)c1ccccc1Cl` reads 20.1% (active); that for `Cc1ccc(NC(=O)Cc2cccc(F)c2)c(S(=O)(=O)N2CCOCC2)c1`, -2.31%. The result for `C[C@@H]1CN([C@@H](C)CO)C(=O)c2cccc(NC(=O)Nc3cccc4ccccc34)c2O[C@H]1CN(C)S(=O)(=O)c1ccccc1F` reads -21.9%; that for `CC[C@]1(O)C[C@@H]2CN(CCc3c([nH]c4ccccc34)[C@@](C(=O)OC)(c3cc4c(cc3OC)N(C)[C@H]3[C@@](O)(C(=O)OC)[C@H](OC(C)=O)[C@]5(CC)C=CCN6CC[C@]43[C@@H]65)C2)C1`, 24.8% (active). Take `COc1ccc(C2CC(c3ccc(Cl)cc3Cl)Nc3nc(N)nn32)cc1OC` (centres undefined): the inhibition was 0.41%.

Regarding `COc1ccc(N2CCN(CCNS(=O)(=O)c3ccc(C(C)(C)C)cc3)CC2)cc1`, the inhibition was -8.25%. As to `CCS(=O)(=O)N1Cc2ccccc2CC1C(=O)Nc1ccc(OC)cc1OC` (centres undefined), the inhibition was -0.28%. Consider `COc1ccc(Cn2ccc3ccc(-c4ccc5ccn(Cc6ccccc6C)c5c4)cc32)cc1`, for which the inhibition is 3.9%. As for `COc1ccc(-n2c(SCC(=O)Nc3ccc4cn[nH]c4c3)nnc2-c2cccnc2)cc1`, the figure is 3.42%.

Consider `C=CCn1c(C23CC4CC(CC(C4)C2)C3)n[nH]c1=S`, for which the inhibition was 23.5% (active). In the case of `Cc1cccc(-n2cnc(C(=O)NNC(=S)Nc3ccccc3)c2)n1`, the inhibition is 38.5% (active).

Take `Cc1cccc(N2CCN(c3ccc(NC(=O)/C=C\C(=O)O)cc3)CC2)c1`: the inhibition was 20.7% (active). As to `S=c1[nH]nc(-c2ccco2)n1/N=C/c1ccccc1`, the inhibition is 19.3% (active).

`COc1ccc(-c2ccc(Nc3ccc(S(=O)(=O)N4CCCC4)cc3)nn2)cc1OC`: the inhibition is 27.2% (active). `CCCCOCCCNC(=O)C[C@H]1C[C@@]2(C(=O)OC)C(=C[C@H](C(C)(C)C)O[C@@H]2C)N(CCc2ccc(OC)c(OC)c2)C1=O`: the inhibition is -14.2%. As for `O=C(CSc1nc2ccccc2n1Cc1ccccc1Cl)N/N=C\c1c[nH]c2ccccc12`, the figure is -20.9%; as for `COc1ccc(-n2c(SCC(=O)NC3CCCC3)nnc2-c2ccncc2)cc1`, 12.7%; as for `CCCCn1c(=S)[nH]c2ncccc2c1=O`, 2.69%.

As for `C=CCn1c(SCC(=O)NC)nnc1C12CC3CC(CC(C3)C1)C2`, the inhibition was 0.19%.
